What was measured:
Assay in all cases: DAPPL (digital affinity profiling via proximity ligation, sequencing); 10 mM Tris-HCl pH 7.5, 50 mM NaCl, 1 mM DTT, 4% glycerol, room temperature, 30 min; GST-TFs on glutathione beads, 16-mer random dsDNA library, 0.1% formaldehyde crosslink after washing; high values mean tight binding
[1] = biological target: T1, FLI1 (Homo sapiens, UniProt Q01543 1-452); conditions: protein: recombinant; tags: N-terminal GST; dsDNA, one strand shown
T1 sequence: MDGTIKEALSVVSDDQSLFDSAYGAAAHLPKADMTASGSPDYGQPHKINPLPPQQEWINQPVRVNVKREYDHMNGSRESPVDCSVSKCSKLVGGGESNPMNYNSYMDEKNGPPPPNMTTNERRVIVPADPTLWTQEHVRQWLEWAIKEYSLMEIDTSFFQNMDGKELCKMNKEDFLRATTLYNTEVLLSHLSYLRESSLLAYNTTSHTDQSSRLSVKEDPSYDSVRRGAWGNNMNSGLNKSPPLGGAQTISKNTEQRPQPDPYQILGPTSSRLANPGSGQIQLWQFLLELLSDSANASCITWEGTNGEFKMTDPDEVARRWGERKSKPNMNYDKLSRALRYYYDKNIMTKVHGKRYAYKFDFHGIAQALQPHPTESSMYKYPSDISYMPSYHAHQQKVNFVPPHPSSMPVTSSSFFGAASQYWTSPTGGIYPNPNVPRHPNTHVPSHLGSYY
Method in brief: (§1)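 Pools of DNA-barcoded human transcription factors, expressed in yeast as GST fusions on glutathione beads and combined with a tag-only sample, were incubated with 200 nmole of a 16-mer random double-stranded DNA library. Incubation took 30 min at room temperature in Tris/NaCl/DTT/glycerol buffer and was followed by washing, 0.1% formaldehyde crosslinking, proximity ligation (BsaI/T4 ligase, 1 h, 37 °C), PCR amplification and sequencing on an Illumina NextSeq500. Binding signal is the ratio of a hexamer's read frequency for a factor to its frequency for the tag-only sample.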

[2] = biological target: T2, ELK1 (Homo sapiens, UniProt P19419 1-428); conditions: protein: recombinant; tags: N-terminal GST; dsDNA, one strand shown
T2 sequence: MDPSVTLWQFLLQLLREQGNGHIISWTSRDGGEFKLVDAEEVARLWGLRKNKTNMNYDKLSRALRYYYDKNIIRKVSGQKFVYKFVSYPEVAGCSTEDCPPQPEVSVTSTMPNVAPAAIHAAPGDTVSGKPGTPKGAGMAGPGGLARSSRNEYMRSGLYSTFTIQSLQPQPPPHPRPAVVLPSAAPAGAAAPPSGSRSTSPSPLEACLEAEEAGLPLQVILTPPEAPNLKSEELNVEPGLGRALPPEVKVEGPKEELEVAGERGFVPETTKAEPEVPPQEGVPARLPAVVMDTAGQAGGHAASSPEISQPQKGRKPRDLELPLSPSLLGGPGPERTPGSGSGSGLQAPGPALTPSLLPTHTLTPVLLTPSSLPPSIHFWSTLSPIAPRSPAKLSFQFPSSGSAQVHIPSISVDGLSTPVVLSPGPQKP
Method in brief: as §1

[3] = biological target: T3, GABPA (Homo sapiens, UniProt Q06546 1-454); conditions: protein: recombinant; tags: N-terminal GST; dsDNA, one strand shown
T3 sequence: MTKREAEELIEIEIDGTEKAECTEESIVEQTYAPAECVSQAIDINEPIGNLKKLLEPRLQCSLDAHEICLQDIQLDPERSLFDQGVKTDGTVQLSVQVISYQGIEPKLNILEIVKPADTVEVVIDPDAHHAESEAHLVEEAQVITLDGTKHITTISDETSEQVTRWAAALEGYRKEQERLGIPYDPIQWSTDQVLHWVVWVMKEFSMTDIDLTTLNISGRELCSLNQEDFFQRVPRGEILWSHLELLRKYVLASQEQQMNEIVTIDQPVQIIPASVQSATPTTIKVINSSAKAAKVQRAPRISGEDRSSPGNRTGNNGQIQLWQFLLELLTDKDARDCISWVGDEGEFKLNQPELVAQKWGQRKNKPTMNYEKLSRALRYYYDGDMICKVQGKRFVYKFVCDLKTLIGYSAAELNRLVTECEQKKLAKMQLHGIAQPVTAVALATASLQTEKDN
Method in brief: as §1

[4] = biological target: T4, ERG (Homo sapiens, UniProt P11308 1-479); conditions: protein: recombinant; tags: N-terminal GST; dsDNA, one strand shown
T4 sequence: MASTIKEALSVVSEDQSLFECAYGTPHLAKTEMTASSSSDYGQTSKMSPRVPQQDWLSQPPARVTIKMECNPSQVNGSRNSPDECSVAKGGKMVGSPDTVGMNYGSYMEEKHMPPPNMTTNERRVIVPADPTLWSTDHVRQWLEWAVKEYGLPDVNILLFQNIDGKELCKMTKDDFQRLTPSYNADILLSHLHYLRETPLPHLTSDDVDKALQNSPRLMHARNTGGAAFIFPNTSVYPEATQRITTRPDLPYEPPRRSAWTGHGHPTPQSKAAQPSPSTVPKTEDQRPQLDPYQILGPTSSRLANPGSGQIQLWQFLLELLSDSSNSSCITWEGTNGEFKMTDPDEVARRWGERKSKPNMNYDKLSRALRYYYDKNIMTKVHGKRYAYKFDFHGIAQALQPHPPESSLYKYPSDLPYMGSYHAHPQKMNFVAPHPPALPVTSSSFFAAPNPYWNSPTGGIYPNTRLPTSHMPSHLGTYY
Method in brief: as §1

[5] = biological target: ELF1 (Homo sapiens, UniProt P32519 1-619); conditions: protein: recombinant; tags: N-terminal GST; dsDNA, one strand shown
ELF1, sequence (P32519 whole entry): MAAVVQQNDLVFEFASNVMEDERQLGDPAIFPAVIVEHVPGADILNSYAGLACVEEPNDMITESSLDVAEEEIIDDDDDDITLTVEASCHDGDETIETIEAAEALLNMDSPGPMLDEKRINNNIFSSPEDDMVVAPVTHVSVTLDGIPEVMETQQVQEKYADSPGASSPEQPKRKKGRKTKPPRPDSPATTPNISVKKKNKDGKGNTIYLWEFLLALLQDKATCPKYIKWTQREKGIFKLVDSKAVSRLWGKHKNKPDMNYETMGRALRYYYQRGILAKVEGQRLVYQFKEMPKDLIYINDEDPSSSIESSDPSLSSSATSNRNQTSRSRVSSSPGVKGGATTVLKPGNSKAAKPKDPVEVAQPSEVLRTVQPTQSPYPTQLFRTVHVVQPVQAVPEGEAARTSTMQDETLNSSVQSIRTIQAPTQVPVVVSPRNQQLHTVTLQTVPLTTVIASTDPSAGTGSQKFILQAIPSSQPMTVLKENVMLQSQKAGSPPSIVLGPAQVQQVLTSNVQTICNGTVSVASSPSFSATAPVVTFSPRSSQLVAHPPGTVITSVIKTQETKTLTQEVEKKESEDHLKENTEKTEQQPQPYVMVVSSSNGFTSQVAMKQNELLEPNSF
Method in brief: as §1

[6] = biological target: T5, EHF (Homo sapiens, UniProt Q9NZC4 1-300); conditions: protein: recombinant; tags: N-terminal GST; dsDNA, one strand shown
T5 sequence: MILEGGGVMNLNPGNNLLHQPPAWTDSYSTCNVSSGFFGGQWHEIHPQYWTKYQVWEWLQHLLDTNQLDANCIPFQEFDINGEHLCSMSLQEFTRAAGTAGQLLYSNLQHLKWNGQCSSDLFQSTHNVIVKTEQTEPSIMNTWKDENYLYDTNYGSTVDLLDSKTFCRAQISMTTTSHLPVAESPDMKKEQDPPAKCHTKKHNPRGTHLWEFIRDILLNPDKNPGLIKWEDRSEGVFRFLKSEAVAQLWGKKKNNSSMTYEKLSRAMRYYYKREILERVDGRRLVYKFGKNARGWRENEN
Method in brief: as §1

[7] = biological target: SPI1 (Homo sapiens, UniProt P17947 1-270); conditions: protein: recombinant; tags: N-terminal GST; dsDNA, one strand shown
Method in brief: as §1

[8] = biological target: SPIB (Homo sapiens, UniProt Q01892 1-262); conditions: protein: recombinant; tags: N-terminal GST; dsDNA, one strand shown
SPIB, sequence (Q01892 whole entry): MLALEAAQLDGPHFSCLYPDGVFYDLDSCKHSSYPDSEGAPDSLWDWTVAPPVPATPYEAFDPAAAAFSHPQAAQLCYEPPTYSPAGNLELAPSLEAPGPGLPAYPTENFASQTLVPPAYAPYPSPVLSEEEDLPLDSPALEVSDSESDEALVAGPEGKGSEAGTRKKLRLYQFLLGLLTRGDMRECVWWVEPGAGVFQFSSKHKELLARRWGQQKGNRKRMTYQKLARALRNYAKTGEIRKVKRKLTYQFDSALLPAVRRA
Method in brief: as §1

[9] = biological target: T6, ELK3 (Homo sapiens, UniProt P41970 1-407); conditions: protein: recombinant; tags: N-terminal GST; dsDNA, one strand shown
T6 sequence: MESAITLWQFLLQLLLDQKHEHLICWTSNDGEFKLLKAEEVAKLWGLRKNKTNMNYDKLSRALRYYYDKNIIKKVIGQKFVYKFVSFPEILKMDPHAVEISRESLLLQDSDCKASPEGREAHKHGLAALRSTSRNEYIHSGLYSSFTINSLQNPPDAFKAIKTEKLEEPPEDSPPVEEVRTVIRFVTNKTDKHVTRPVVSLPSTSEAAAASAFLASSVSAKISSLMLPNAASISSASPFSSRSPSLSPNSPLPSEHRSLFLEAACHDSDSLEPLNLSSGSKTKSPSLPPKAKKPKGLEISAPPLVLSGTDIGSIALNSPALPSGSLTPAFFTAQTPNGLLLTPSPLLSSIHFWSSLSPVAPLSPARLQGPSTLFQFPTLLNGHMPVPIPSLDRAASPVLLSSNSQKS
Method in brief: as §1

[10] = biological target: T7, FEV (Homo sapiens, UniProt Q99581 1-238); conditions: protein: recombinant; tags: N-terminal GST; dsDNA, one strand shown
T7 sequence: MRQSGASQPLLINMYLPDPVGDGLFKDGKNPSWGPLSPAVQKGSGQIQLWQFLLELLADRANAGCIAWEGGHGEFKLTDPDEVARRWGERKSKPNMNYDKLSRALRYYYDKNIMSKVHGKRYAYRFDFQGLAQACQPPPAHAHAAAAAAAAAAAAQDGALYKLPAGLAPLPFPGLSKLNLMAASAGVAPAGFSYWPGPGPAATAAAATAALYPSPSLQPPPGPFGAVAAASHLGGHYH
Method in brief: as §1

[11] = biological target: ETV5 (Homo sapiens, UniProt P41161 1-510); conditions: protein: recombinant; tags: N-terminal GST; dsDNA, one strand shown
ETV5, sequence (P41161 whole entry): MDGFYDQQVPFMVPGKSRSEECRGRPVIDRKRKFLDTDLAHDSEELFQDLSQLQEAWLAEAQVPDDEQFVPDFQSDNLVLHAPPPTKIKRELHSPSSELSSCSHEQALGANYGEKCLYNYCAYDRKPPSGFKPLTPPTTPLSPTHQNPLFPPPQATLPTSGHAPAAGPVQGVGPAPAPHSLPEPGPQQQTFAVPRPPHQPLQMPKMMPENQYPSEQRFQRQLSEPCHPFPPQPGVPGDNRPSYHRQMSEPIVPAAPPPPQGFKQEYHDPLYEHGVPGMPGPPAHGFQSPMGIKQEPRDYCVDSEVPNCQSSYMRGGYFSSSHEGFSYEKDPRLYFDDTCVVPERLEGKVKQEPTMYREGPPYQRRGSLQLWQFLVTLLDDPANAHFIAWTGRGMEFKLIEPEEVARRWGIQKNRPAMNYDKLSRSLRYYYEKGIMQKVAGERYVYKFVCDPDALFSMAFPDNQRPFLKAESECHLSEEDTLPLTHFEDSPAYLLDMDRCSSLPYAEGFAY
Method in brief: as §1

[12] = biological target: HSF1 (Homo sapiens, UniProt Q00613 1-529); conditions: protein: recombinant; tags: N-terminal GST; chain copies: 3; dsDNA, one strand shown
HSF1, sequence (Q00613 whole entry): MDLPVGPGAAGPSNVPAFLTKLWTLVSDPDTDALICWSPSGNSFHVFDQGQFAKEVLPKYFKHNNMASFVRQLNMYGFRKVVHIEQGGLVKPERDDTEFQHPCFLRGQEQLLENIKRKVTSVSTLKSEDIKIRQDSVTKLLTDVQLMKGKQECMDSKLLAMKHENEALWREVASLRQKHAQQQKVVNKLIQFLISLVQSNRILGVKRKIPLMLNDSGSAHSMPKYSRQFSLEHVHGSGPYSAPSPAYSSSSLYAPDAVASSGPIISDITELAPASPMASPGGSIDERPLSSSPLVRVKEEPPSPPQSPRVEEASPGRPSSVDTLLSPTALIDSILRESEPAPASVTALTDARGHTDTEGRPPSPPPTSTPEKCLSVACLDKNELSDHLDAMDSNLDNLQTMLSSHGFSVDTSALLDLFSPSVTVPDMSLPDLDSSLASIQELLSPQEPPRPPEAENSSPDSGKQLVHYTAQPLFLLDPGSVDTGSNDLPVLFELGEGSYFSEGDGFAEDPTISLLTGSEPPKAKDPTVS
Method in brief: as §1

[13] = biological target: T8, SPIC (Homo sapiens, UniProt Q8N5J4 1-248); conditions: protein: recombinant; tags: N-terminal GST; dsDNA, one strand shown
T8 sequence: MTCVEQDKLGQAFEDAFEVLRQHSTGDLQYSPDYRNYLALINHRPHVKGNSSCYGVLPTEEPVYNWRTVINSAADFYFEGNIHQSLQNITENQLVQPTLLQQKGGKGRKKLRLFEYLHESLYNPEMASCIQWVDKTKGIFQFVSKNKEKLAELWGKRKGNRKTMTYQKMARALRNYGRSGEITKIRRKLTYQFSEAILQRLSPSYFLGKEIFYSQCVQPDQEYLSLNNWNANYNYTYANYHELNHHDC
Method in brief: as §1

[14] = biological target: ELF4 (Homo sapiens, UniProt Q99607 1-663); conditions: protein: recombinant; tags: N-terminal GST; dsDNA, one strand shown
ELF4, sequence (Q99607 whole entry): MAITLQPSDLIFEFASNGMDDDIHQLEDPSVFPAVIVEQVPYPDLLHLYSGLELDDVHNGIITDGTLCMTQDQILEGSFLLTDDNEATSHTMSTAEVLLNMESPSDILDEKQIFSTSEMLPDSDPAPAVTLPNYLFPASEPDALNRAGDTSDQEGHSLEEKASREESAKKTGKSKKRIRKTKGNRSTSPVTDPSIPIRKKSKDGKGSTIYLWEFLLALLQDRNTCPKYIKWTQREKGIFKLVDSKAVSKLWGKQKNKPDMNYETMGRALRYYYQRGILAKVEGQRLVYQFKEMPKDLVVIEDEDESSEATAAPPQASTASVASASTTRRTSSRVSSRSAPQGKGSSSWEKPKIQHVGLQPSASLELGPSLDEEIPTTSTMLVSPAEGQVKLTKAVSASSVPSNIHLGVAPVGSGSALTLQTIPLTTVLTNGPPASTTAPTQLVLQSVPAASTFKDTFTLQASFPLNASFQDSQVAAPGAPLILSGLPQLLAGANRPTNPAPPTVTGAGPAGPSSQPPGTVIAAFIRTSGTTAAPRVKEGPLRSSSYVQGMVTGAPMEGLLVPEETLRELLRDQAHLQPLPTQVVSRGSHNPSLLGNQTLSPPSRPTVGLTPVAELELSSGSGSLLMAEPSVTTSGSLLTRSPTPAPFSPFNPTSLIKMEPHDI
Method in brief: as §1

[15] = biological target: T9, ELK4 (Homo sapiens, UniProt P28324-2 1-405); conditions: protein: recombinant; tags: N-terminal GST; dsDNA, one strand shown
T9 sequence: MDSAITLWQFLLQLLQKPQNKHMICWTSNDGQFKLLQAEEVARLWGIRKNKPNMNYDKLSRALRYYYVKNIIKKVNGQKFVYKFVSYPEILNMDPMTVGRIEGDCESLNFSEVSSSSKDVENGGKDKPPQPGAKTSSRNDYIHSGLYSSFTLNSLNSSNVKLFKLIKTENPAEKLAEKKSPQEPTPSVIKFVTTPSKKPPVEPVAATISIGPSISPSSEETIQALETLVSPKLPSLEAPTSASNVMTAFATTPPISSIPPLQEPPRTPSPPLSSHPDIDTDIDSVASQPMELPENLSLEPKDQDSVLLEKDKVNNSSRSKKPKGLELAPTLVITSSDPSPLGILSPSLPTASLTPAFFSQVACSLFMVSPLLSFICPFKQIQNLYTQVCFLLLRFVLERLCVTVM
Method in brief: as §1

[16] = biological target: T10, ETV2 (Homo sapiens, UniProt O00321 1-342); conditions: protein: recombinant; tags: N-terminal GST; dsDNA, one strand shown
T10 sequence: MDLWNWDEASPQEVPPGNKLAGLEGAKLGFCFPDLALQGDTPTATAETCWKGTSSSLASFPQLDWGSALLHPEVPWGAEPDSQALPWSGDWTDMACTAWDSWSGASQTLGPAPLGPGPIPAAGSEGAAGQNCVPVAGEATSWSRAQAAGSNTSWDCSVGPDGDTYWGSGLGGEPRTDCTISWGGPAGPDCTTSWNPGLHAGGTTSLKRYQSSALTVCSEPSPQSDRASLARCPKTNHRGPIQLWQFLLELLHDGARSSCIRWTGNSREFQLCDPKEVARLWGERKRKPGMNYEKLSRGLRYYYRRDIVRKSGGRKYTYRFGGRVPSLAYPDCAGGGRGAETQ
Method in brief: as §1

[17] = biological target: T11, ELF3 (Homo sapiens, UniProt P78545 1-371); conditions: protein: recombinant; tags: N-terminal GST; dsDNA, one strand shown
T11 sequence: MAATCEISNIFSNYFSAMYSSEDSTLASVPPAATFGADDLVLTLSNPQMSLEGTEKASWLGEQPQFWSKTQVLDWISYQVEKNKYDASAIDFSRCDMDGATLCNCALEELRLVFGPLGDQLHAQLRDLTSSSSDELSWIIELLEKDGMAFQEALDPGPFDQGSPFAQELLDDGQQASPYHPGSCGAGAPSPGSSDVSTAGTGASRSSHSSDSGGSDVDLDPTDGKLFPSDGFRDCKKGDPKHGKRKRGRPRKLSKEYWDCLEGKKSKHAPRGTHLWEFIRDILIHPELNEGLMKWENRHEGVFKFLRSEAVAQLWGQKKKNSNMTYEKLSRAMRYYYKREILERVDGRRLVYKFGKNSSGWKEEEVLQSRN
Method in brief: as §1

[18] = biological target: CRX (Homo sapiens, UniProt O43186 1-299); conditions: protein: recombinant; tags: N-terminal GST; dsDNA, one strand shown
CRX, sequence (O43186 whole entry): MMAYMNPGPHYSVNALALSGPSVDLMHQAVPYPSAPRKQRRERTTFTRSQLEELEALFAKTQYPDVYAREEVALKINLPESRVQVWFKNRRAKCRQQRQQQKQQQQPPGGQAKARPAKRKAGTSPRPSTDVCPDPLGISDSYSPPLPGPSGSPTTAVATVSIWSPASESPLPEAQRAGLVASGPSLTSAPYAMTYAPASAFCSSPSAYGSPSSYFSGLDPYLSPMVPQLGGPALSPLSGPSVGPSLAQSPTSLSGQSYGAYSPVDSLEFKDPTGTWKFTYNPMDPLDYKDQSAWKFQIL
Method in brief: as §1

[19] = biological target: ETV1 (Homo sapiens, UniProt P50549 1-477); conditions: protein: recombinant; tags: N-terminal GST; dsDNA, one strand shown
ETV1, sequence (P50549 whole entry): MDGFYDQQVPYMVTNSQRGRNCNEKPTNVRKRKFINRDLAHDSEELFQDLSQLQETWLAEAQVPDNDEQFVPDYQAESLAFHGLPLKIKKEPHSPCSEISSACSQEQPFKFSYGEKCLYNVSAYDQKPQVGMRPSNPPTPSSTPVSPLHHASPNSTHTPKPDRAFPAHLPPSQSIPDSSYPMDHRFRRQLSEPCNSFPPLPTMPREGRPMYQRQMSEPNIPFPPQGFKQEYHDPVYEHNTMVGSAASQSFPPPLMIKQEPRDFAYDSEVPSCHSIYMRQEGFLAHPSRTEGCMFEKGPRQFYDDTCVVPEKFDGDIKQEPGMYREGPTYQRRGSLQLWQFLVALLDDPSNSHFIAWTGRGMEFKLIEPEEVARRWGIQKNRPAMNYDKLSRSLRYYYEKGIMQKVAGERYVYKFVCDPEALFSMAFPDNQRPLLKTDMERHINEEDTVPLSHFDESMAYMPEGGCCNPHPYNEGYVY
Method in brief: as §1

Sequence: TCTTGC
- binding signal [1]: 1.29 fold enrichment (6-mer frequency, TF over GST control)
- binding signal [2]: 1.33 fold enrichment (6-mer frequency, TF over GST control)
- binding signal [3]: 1.28 fold enrichment (6-mer frequency, TF over GST control)
- binding signal [4]: 1.24 fold enrichment (6-mer frequency, TF over GST control)
- binding signal [5]: 1.41 fold enrichment (6-mer frequency, TF over GST control)
- binding signal [6]: 1.31 fold enrichment (6-mer frequency, TF over GST control)
- binding signal [7]: 1.28 fold enrichment (6-mer frequency, TF over GST control)
- binding signal [8]: 1.33 fold enrichment (6-mer frequency, TF over GST control)
- binding signal [9]: 1.55 fold enrichment (6-mer frequency, TF over GST control)
- binding signal [10]: 1.24 fold enrichment (6-mer frequency, TF over GST control)
- binding signal [11]: 1.39 fold enrichment (6-mer frequency, TF over GST control)
- binding signal [12]: 1.2 fold enrichment (6-mer frequency, TF over GST control)
- binding signal [13]: 1.36 fold enrichment (6-mer frequency, TF over GST control)
- binding signal [14]: 1.32 fold enrichment (6-mer frequency, TF over GST control)
- binding signal [15]: 1.3 fold enrichment (6-mer frequency, TF over GST control)
- binding signal [16]: 1.36 fold enrichment (6-mer frequency, TF over GST control)
- binding signal [17]: 1.4 fold enrichment (6-mer frequency, TF over GST control)
- binding signal [18]: 1.21 fold enrichment (6-mer frequency, TF over GST control)
- binding signal [19]: 1.4 fold enrichment (6-mer frequency, TF over GST control)

Reference: publication PMC7862700, “An all-to-all approach to the identification of sequence-specific readers for epigenetic DNA modifications on cytosine”
